KB-3-1 tox – KB-3-1 parental cell cytotoxicity. Potency, µM (doses to about 46.1 µM), actives largely listed as cytotoxic. KB-3-1 viability, CellTiter-Glo ATP luminescence, 72 h. AID 1347075. actives 1.4% (n = 400,000); further: nearly all actives have a fitted effect of over 60% in size
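Here the drug-naive KB-3-1 line serves as comparator for MDR sub-line selectivity; cells received compound titrations, 72 h at 37 °C, then CellTiter-Glo readout.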
HT1080NT lethal – kills 2HG-producing HT-1080-NT fibrosarcoma cells; AID 686970; HT-1080-NT fibrosarcoma viability, CellTiter-Glo ATP luminescence, 48 h; actives 1.6% (n = 360,000); Potency, µM (highest dose often 46.1 µM), inactives show top-dose activity, negative = less viability, hits mostly cytotoxic;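 further: NT is the 2HG producing partner of a matched IDH1 knockdown line; 0% = DMSO-treated cells and -100% = media-only wells without cells; nearly all actives have a fitted effect of over 55% in size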
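A 48-hour cytotoxicity screen used HT-1080-NT cells plated 2 hours before compound delivery. ATP-based CellTiter-Glo luminescence measured viability, normalized to DMSO and no-cell controls.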
KB-V1 MDR tox – kills drug-selected multidrug resistant KB-V1 cells | actives 3.4% (n = 400,000) | AID 1347076 | Potency, µM (series often up to 46.1 µM), usual class: cytotoxic | KB-V1 MDR cells viability, CellTiter-Glo, 72 h; further: nearly all actives have a fitted effect of over 60% in size
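KB-V1, DMEM (no phenol red) + 10% FBS; cpd pin-transferred, titration series; 72 h, 37 degrees C; CellTiter-Glo, luminescence. Data normalized, curve-fit.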
HT1080 IDH1KD tx – HT-1080 IDH1 knockdown cell toxicity (counter line). AID 686971. HT-1080 IDH1 knockdown viability, ATP luminescence, 48 h. Potency, µM (titrated, usually from 46.1 µM), inactives show at the top dose activity, negative = toxicity, most hits filed as cytotoxic. actives 2% (n = 360,000);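 further: 0% = DMSO wells and -100% = cell-free medium wells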
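Cytotoxicity counter-line: IDH1KD HT-1080, 48 h, CellTiter-Glo. Curves classed by r2, magnitude and activity.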
DT40 TDP1 CPT – DT40-hTDP1 cell growth loss with CPT. chicken DT40 Tdp1-/-;hTDP1 cells + 20 nM CPT, ATP luminescence, 48 h. Potency, µM (titrated, usually from 46.2 µM), without a hit: at the highest dose activity change, negative = growth inhibition, most hits filed as inhibitors. actives 12% (n = 420,000). AID 686979; further: nearly all actives have a fitted effect of over 55% in size
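Chicken DT40 Tdp1-/- cells stably complemented with human TDP1 were seeded at 400 cells/well in medium containing 20 nM camptothecin, exposed to pin-transferred compounds, and grown at 37 °C for at least 48 hr. Viability was read as ATP luminescence.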
DT40 TDP1 no CPT – qHTS for Inhibitors of human tyrosyl-DNA phosphodiesterase 1 (TDP1): qHTS in cells in absence of CPT. DT40 Tdp1-/- hTDP1 cells, no CPT, ATP luminescence, 48 h. Potency, µM (series often up to 46.2 µM), without a hit: at the top dose activity change, negative = growth inhibition, most hits filed as inhibitors. actives 15% (n = 420,000). AID 686978, 2013; further: nearly all actives have a fitted effect of over 55% in size
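Seeded 400 DT40-hTDP1 cells/well (vehicle DMSO, no 20 nM CPT); pinned compounds; ≥48 hr at 37 °C; CellTiter-Glo luminescence as viability measure.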
* = called active by the depositor; i = inactive; ? = inconclusive; . = no result given. Compounds with a hit are over-represented: about 19% of the library has one in this group of screens. The call rests on the fitted dose curve; in most records, active means well fitted curve in the direction sought with a large enough effect; inconclusive means small, poorly fitted or top-dose-only effect, or another doubt; inactive means no such curve, though single readings can be large; an effect the other way counts as inactive or inconclusive. Unless noted, on the % scale 0 is the no-effect control and ±100 the full control effect; potency means the concentration at half of the fitted maximal effect.

SMILES	KB-3-1 tox	HT1080NT lethal	KB-V1 MDR tox	HT1080 IDH1KD tx	DT40 TDP1 CPT	DT40 TDP1 no CPT
COc1ccccc1N1CCN(c2ccc3c(c2)S(=O)(=O)c2cccc(C(=O)NCc4cccc(F)c4)c2C3=O)CC1	i	-12%	i	-10%	?	1.6µM*
Cc1ccc(NC(=O)C(C)OC(=O)/C=C/c2ccccc2)cc1S(=O)(=O)N1CCOCC1 (stereo unspecified)	i	-15%	i	-1%	?	?
CN(O)/C=C1\C(=O)Nc2ccccc21	i	-6%	?	-12%	-9%	-31%
CC1Sc2ccc(S(=O)(=O)CCC(=O)N3CCN(c4ccccc4F)CC3)cc2NC1=O (stereo unspecified)	i	-23%	?	-9%	-22%	-20%
COc1c2c(cc(O)c1C(C)=O)OC(C)(C)C=C2	i	-7%	i	2%	-8%	-12%
O=C(/C=C/c1ccc(Cl)cc1)N1CCN(c2ccc(Cl)cc2[N+](=O)[O-])CC1	i	-6%	i	-7%	?	?
COc1ccc(CS(=O)(=O)/C(Cl)=C(/Cl)C(=O)Nc2ccc(OC)nc2)cc1	?	23µM*	3.7µM*	8.2µM*	0.58µM*	0.58µM*
COCCn1c(-c2ccc(OC(F)(F)C(F)C(F)(F)F)cc2)nc2c1c(=O)[nH]c(=O)n2CC(C)C (stereo unspecified)	?	0%	?	-2%	21µM*	?
Nc1ccc2c(c1)C(=O)C(=O)c1ccccc1-2	2.9µM*	4.6µM*	4.6µM*	?	0.65µM*	0.92µM*
CCN1CCN(S(=O)(=O)c2ccc(OC)cc2)CC1	i	2%	i	2%	-12%	-1%
CCN1CCN(c2nc(Nc3ccc(C)c(C)c3)nc(N)c2[N+](=O)[O-])CC1	?	?	?	?	-22%	23µM*
NC(=O)c1cc[n+](Cc2ccccc2Cl)cc1	i	5%	?	9%	16%	16%
COc1ccc(CCNC(=O)CCCCn2c(=O)c3ccccc3n(Cc3cc(C)ccc3C)c2=O)cc1OC	i	.	?	.	-17%	8%
O=C(/C=C/c1cccnc1)Nc1cccc([S+](=O)([O-])Nc2ccccc2F)c1	i	.	i	.	.	.
COc1ccc(CNC(=O)c2cn(Cc3ccc(S(=O)(=O)N(C)C)cc3)c(=O)s2)cc1	?	-7%	23µM*	?	?	?
CCOC(=O)Cn1cccc1-c1nc(-c2ccc(OC)cc2)c(-c2ccc(OC)cc2)s1	.	.	.	.	5%	1%
CC1CCc2nc(NC(=O)Cc3ccc(Cl)cc3)sc2C1 (stereo unspecified)	i	.	i	.	?	18µM*
O=S(=O)(c1ccc(OCC(O)CNC23CC4CC(CC(C4)C2)C3)c(Cl)c1)N1CCOCC1 (stereo unspecified)	?	21µM*	?	13µM*	?	16µM*
O=S1(=O)c2cccc3cccc(c23)N1CCCN1CCN(c2ccc(F)cc2)CC1	.	.	.	.	?	21µM*
Cc1ccc(C(=O)Nc2ncccc2O)o1	i	-1%	i	-8%	-6%	?
Cc1nc2c(C(=O)NCCc3ccc(Cl)cc3)c[nH]n2c(=O)c1Cc1ccc(Cl)cc1	.	.	.	.	-5%	?

Screens: PubChem BioAssay, National Center for Advancing Translational Sciences (NCATS)
